Format in all cases: functional
The test system of assay [1] is Plasmodium falciparum. Description: GSK_TCMDC: Inhibition of Plasmodium falciparum 3D7 in whole red blood cells, using parasite LDH activity as an index of growth. Test compounds present at 2uM.
In assay [2] the test system is Plasmodium falciparum. In words: GSK_TCMDC: Inhibition of Plasmodium falciparum Dd2 in whole red blood cells, using parasite LDH activity as an index of growth. Test compounds present at 2uM.
Another assay deals with HepG2. In words: GSK_TCMDC: Percent inhibition of human HepG2 cell line. Test compounds present at 10uM.

The structures appear in SMILES notation.

For three molecules, Inhibition results are on record in ChEMBL document CHEMBL1157539, “Thousands of chemical starting points for antimalarial lead identification” (Nature, 2010).

Usually Inhibition stands for the share of the control response that was lost under treatment. Lower therefore signals little suppression. `O=C(NC(Cc1ccccc1)C(=O)O)c1cc(=O)c2ccccc2o1` (centres undefined): the Inhibition with Plasmodium falciparum [1] turned out to be 99%; with Plasmodium falciparum [2], 10%; in the assay on HepG2 it was 53%.
Take `COc1cc2ncnc(Nc3ccc4nc(Cc5ccccc5)[nH]c4c3)c2cc1OC.Cl`: the Inhibition worked out at 87% with Plasmodium falciparum [1], 28% in the assay on Plasmodium falciparum [2] and 0% with HepG2.
As for `c1ccc2sc(Sc3ncnc4sccc34)nc2c1`, the Inhibition in the assay on Plasmodium falciparum [1] worked out at 100%; in the assay on Plasmodium falciparum [2] it was 100%; with HepG2, 7%.
